Screens as filed in PubChem BioAssay.
Shown are actives, neighbours in structure and some others; about 5% of the full set was active somewhere.
PREPL inh: inhibits the human prolyl oligopeptidase-like enzyme | recombinant PREPL, fluorescence polarization activity-based probe | inhibition, % at 5.96 µM | 320,000 tested, 0.68% active | AID 2751; in the data active = inhibition above about 43%
Target sequence (Q4J6C6 whole entry, looked up): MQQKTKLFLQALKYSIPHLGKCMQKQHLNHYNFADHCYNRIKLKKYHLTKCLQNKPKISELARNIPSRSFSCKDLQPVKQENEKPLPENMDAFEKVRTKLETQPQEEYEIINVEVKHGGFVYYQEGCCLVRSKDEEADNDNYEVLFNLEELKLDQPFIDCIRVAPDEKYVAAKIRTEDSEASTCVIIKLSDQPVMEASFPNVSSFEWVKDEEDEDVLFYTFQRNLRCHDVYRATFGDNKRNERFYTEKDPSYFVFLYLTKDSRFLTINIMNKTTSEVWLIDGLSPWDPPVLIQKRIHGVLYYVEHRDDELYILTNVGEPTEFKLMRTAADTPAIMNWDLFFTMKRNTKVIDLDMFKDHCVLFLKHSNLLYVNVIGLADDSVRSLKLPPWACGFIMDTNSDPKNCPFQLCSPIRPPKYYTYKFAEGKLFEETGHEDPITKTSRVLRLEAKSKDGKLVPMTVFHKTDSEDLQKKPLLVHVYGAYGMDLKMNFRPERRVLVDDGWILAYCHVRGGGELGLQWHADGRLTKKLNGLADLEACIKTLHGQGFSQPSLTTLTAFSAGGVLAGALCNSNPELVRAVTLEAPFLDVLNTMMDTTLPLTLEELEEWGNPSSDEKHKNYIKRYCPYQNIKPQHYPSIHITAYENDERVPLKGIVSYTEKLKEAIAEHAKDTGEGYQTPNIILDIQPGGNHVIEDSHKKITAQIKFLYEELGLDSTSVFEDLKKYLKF
CHT block: inhibitors of human choline transporter CHT | B-score at 10 µM | AID 488975 | CHT-expressing cells, membrane potential dye, choline response; hits give low values | Q9GZV3 | 310,000 tested, 0.86% active;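 active = B-score over 3 SD under the library average, and starting fluorescence ratio not unusually high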;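 also: choline stimulus applied at its EC90 after an EC20 pre-addition; B-score computed on integrated fluorescence ratio after choline addition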
AI-2 QS modul: Vibrio harveyi AI-2 quorum sensing modulation | Vibrio harveyi JMH597 AI-2 luminescence/OD600 ratio, 9 h; hits give low values; strain lacks LuxN and CqsS sensors; 0 = neutral-control median | activity change, % at 7.5 µM | 300,000 tested, 0.4% active; in the data active = activity change below about -75%, passing the limit was not always enough; inconclusive = no clear call, values can overlap the other calls;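 also: luminescence divided by OD600 gain over 9 h not by final OD600 alone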
ALR inh: inhibitors of human sulfhydryl oxidase ALR; P55789; purified ALR, DTT oxidation, H2O2 HRP-luminol luminescence; inhibition, % (no concentration beside the values); 290,000 tested, 3.8% active; AID 485317;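 active = mean replicate inhibition above about 79%, with every replicate also reaching it, limit read from the data; inconclusive = only one of the two criteria met; inactive = mean below limit and not every replicate reaching it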
CHT PAM: allosterically activates the human high affinity choline transporter. Q9GZV3. CHT-expressing cells, membrane potential dye, choline EC20; hits give high values; LV-AA mutant CHT in HEK293 cells. B-score at 10 µM. 310,000 tested, 0.49% active;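 active = initial fluorescence not abnormally high and integrated response B-score, plate-corrected, over 3 SD above library mean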
CHT inh conf: human CHT inhibition, confirmatory screen; shares compounds with CHT block; CHT-expressing cells, choline membrane potential dye; LV-to-AA substituted CHT, HEK293 cells; CHT activity remaining % of control (hits give low values), % at 10 µM; 2,400 tested, 70% active; AID 493221;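 active = choline transporter activity left, mean of duplicates at 10 µM, below buffer-only control mean minus 3 SD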;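 also: depolarization triggered by choline at its EC90 following an EC20 pre-addition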
HEK293 MPD ctr: activity in parental HEK293 cells lacking CHT; shares compounds with CHT block; membrane potential dye, choline response; active = decrease or increase beyond buffer ±3SD; membrane potential ratio readout (active if shifted either direction beyond buffer ±3SD; no single direction) at 10 µM; 2,400 tested, 4% active;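 also: parental cells lack the transporter so any hit is non-specific; ratio is peak minus trough fluorescence over baseline after EC90 choline challenge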
A number is an active result.

CN(C)S(=O)(=O)c1cccc(NC(=O)c2cccc(S(=O)(=O)N3CCc4ccccc43)c2)c1 was read as PREPL inh inactive.
COc1ccc(CNC(=O)CN(C(=O)Cn2nnc(-c3ccccc3F)n2)c2ccc(C)cc2)cc1 was read as PREPL inh inactive, CHT block -5.2, AI-2 QS modul inactive, ALR inh inactive, CHT PAM inactive, CHT inh conf inactive and HEK293 MPD ctr inactive.
For CC(C)(C)C(=O)Oc1cccc(Nc2ncnc3ccccc23)c1 the results were PREPL inh inactive, CHT block -5, AI-2 QS modul inactive, ALR inh inactive, CHT PAM inactive, CHT inh conf 61% and HEK293 MPD ctr inactive.
O=C(CSc1nccc(=O)[nH]1)Nc1ccc(N2CCOCC2)cc1 was read as PREPL inh inactive, CHT block inactive, AI-2 QS modul inactive, ALR inh inactive and CHT PAM inactive.
For O=C(Nc1ccc(S(=O)(=O)NC2=NCCCCC2)cc1)c1ccc(C(F)(F)F)cc1 the results were PREPL inh inactive, CHT block -6.8, AI-2 QS modul inactive, ALR inh inactive, CHT PAM inactive, CHT inh conf 41% and HEK293 MPD ctr inactive.
Screening CCCOc1ccc(C(=O)CCN2CCCCC2)cc1 returned PREPL inh inactive, CHT block inactive, AI-2 QS modul inactive, ALR inh inactive and CHT PAM inactive.
For CC1CCCCN1CCNC(=O)CN1C(=O)CSc2ccc(S(=O)(=O)N3CCCCC3)cc21 (stereo unspecified) the results were PREPL inh inactive, CHT block -6.7, AI-2 QS modul inactive, ALR inh inactive, CHT PAM inactive, CHT inh conf 45% and HEK293 MPD ctr inactive.
For CCN1CCN(c2cc(C)c3cc(NC(=S)NCCCN4CCc5ccccc5C4)ccc3n2)CC1 the results were PREPL inh inactive, CHT block -5.4, AI-2 QS modul inactive, ALR inh inactive, CHT PAM inactive, CHT inh conf 31% and HEK293 MPD ctr 2.8.
For O=C1Nc2cc(C(=O)NCCCN3CCCC3)ccc2S/C1=C\c1ccccc1 the results were PREPL inh inactive, CHT block -11, AI-2 QS modul inactive, ALR inh inactive, CHT PAM inactive, CHT inh conf 24% and HEK293 MPD ctr inactive.
`CCCN1CCC(N(CCc2ccccc2)Cc2ccccc2)CC1` gave PREPL inh inactive, CHT block inactive, AI-2 QS modul inactive, ALR inh inactive and CHT PAM inactive.
For N#Cc1nc(Cc2cccc3ccccc23)oc1NCCCN1CCOCC1 the results were PREPL inh inactive, CHT block -5.7, AI-2 QS modul inactive, ALR inh inactive, CHT PAM inactive, CHT inh conf 69% and HEK293 MPD ctr inactive.
COc1ccc(/C=C2\N=C(c3ccccc3)N(c3ccc(C(=O)O)cc3)C2=O)cc1OC was read as PREPL inh inactive, CHT block -6.9, AI-2 QS modul inactive, ALR inh inactive, CHT PAM inactive, CHT inh conf 47% and HEK293 MPD ctr inactive.
`COCC(C)N1CCC(Oc2cccc(C(=O)NCCc3ccccc3)c2)CC1` (stereo unspecified) gave PREPL inh inactive, CHT block -10, AI-2 QS modul inactive, ALR inh inactive, CHT PAM inactive, CHT inh conf 14% and HEK293 MPD ctr inactive.
Screening CCOC(=O)C1C(C(=O)NN)C1C(=O)Nc1ccccc1 (stereo unspecified) returned PREPL inh inactive, CHT block inactive, AI-2 QS modul inactive, ALR inh inactive and CHT PAM inactive.
Screening COC(=O)c1ccc(Cn2c(CN3CCOCC3)nc3ccccc3c2=O)o1 returned PREPL inh inactive, CHT block -5.2, AI-2 QS modul inactive, ALR inh inactive, CHT PAM inactive, CHT inh conf inactive and HEK293 MPD ctr inactive.
`NCCOc1ccccc1-c1ccccc1` gave PREPL inh inactive, CHT block inactive, AI-2 QS modul inactive, ALR inh inactive and CHT PAM inactive.
`CCOC(=O)C1CCN(C2=NC(=O)/C(=C/c3ccc(OC)c(OC)c3)S2)CC1` gave PREPL inh inactive, CHT block inactive, AI-2 QS modul inactive, ALR inh inactive and CHT PAM inactive.
Screening C#CCNC(=O)C1=C[C@H](c2ccc(C(F)(F)F)cc2)C[C@H](OCc2ccc(CO)cc2)O1 returned PREPL inh inactive, CHT block inactive, AI-2 QS modul inactive, ALR inh inactive and CHT PAM inactive.
Screening CCCS(=O)(=O)N1CCN(Cc2ccco2)CC1 returned PREPL inh inactive, CHT block -6.7, AI-2 QS modul inactive, ALR inh inactive, CHT PAM inactive, CHT inh conf inactive and HEK293 MPD ctr inactive.
Screening COc1ccc(S(=O)(=O)N2CCOCC2)cc1C(=O)N(C)CCOc1ccc(Cl)cc1 returned PREPL inh inactive.
`CC(C)S(=O)(=O)c1csc(NC(=O)Nc2cccc([N+](=O)[O-])c2)c1Cl` gave PREPL inh inactive, CHT block inactive, AI-2 QS modul inactive, ALR inh inactive and CHT PAM inactive.
CC(c1ccco1)N(C(=O)c1cc(Cl)cc(Cl)c1)c1ccccn1 (stereo unspecified) was read as PREPL inh inactive, CHT block inactive, AI-2 QS modul inactive and CHT PAM inactive.
`Cc1ccc(/C=N/NC(=O)CSc2nc3nc(C)cc(C)n3n2)cc1` gave PREPL inh inactive, CHT block inactive, AI-2 QS modul inactive, ALR inh inactive and CHT PAM inactive.
Screening CN(C)CCCn1c2c(c(SCC(=O)Nc3ccc4c(c3)OCO4)nc1=O)CCCC2 returned PREPL inh inactive, CHT block inactive, AI-2 QS modul inactive, ALR inh inconclusive and CHT PAM inactive.
For COc1ccc(C2SCC(=O)N2CCc2ccc(OC)c(OC)c2)cc1 (stereo unspecified) the results were PREPL inh inactive, CHT block -6, AI-2 QS modul inactive, ALR inh inactive, CHT PAM inactive, CHT inh conf 43% and HEK293 MPD ctr inactive.
`O=C(NCCSCc1ccco1)c1ccc(=O)[nH]c1` gave PREPL inh inactive, CHT block inactive, AI-2 QS modul inactive, ALR inh inactive and CHT PAM inactive.
Screening CCOc1cccc2sc(N(CCN(C)C)C(=O)c3ccc4c(c3)OCCO4)nc12 returned PREPL inh inactive, CHT block -8.44, AI-2 QS modul inactive, ALR inh inactive, CHT PAM inactive, CHT inh conf 18.6% and HEK293 MPD ctr inactive.
